According to the supplement of paper PMC10646978:
± gives the standard deviation.

Assays:
Details in all cases: modulator concentration 10 µM
[1] = tested on: RAW-Dual (murine macrophage reporter line); test: NF-kB reporter (SEAP) activity fold change vs agonist alone; higher = enhanced NF-kB activity
Method in brief: (§1)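 RAW-Dual murine macrophage reporter cells were plated at 50 000 per well in 384-well plates, pin-transferred compound to 10 μM final, and pre-incubated for 1 hour at 37 °C before a PRR agonist was added and the cells incubated overnight. NF-κB activity was read from supernatant SEAP with QUANTI-Blue at 620 nm absorbance, and IRF activity from Lucia luciferase with QUANTI-Luc by luminescence. Each signal was expressed as fold change by dividing by the mean agonist-only control on the same plate. Two replicate plates were averaged, with errors obtained by propagation.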

[2] = tested on: RAW-Dual (murine macrophage reporter line); test: IRF reporter (Lucia luciferase) activity fold change vs agonist alone; higher = enhanced IRF activity
Method in brief: as §1

[3] = tested on: RAW-Dual (murine macrophage reporter line); test: viability score (confluency relative to resting cells, overnight) (fraction); higher = more viable, active = viable (0.7 or more)
Method in brief: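 A compound met the cutoff when both of two confluency masks exceeded 70% of resting cells. Those masks were made with IncuCyte software from IncuCyte images of RAW-Dual macrophages treated overnight at 10 μM final. This is the basis of the viability score, which is confluency relative to resting cells.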

[4] = agonist: CpG ODN 1826 0.5 ug/mL

SMILES | NF-kB reporter [1, 4] | NF-kB reporter ([1]; agonist: LPS 0.1 ug/mL) | NF-kB reporter ([1]; agonist: MPLA […]) | IRF reporter ([2]; agonist: 3'3'-cGAMP 10 ug/mL) | IRF reporter ([2]; agonist: LPS 0.1 ug/mL) | IRF reporter ([2]; agonist: MPLA […]) | viability score [3]
COc1ccc(NC(=O)c2cn(-c3cc(N4CCSCC4)ncn3)cn2)cc1 | 1.04 ± 0.058 | 1.13 ± 0.091 | 0.939 ± 0.041 | 1.03 ± 0.069 | 1.13 ± 0.23 | 1.07 ± 0.33 | 0.997 (active)
CC1CC(OC(=O)C(O)c2ccccc2)CC(C)(C)C1 (configuration not stated) | 0.872 ± 0.037 | 1.02 ± 0.11 | 1.11 ± 0.18 | 1 ± 0.051 | 1.25 ± 0.25 | 1.48 ± 0.5 | 1.01 (active)
O=c1cc(-c2ccccc2)oc2cc(O)c(O)c(O)c12 | 1.51 ± 0.5 | 1.09 ± 0.075 | 1.2 ± 0.15 | 0.649 ± 0.034 | 1 ± 0.15 | 0.967 ± 0.12 | 0.992 (active)
COc1cccc(O)c1O | 1.72 ± 0.1 | 0.627 ± 0.083 | 0.321 ± 0.013 | 0.479 ± 0.022 | 0.422 ± 0.03 | 0.0889 ± 0.013 | 0.935 (active)
CNC(=NC#N)NCCSCc1nc[nH]c1C | 0.952 ± 0.073 | 0.94 ± 0.11 | 1.03 ± 0.16 | 1.01 ± 0.032 | 1.21 ± 0.14 | 1.36 ± 0.16 | 1.03 (active)
Cn1ccc(C(=O)Nc2nc(C(C)(C)C)cs2)n1 | 0.805 ± 0.063 | 1 ± 0.082 | 1.19 ± 0.083 | 0.993 ± 0.055 | 1.31 ± 0.18 | 1.57 ± 0.44 | 0.675 (inactive)
Cc1c(NC(=S)NC(=O)c2ccccc2[N+](=O)[O-])cccc1-c1nc2ccccc2s1 | 1.09 ± 0.087 | 1.07 ± 0.073 | 0.933 ± 0.064 | 0.88 ± 0.021 | 1.47 ± 0.2 | 1.07 ± 0.2 | 1.02 (active)
COc1ccc(Nc2nc(Nc3ccc4ncccc4c3)nc(N3CCOCC3)n2)cc1 | 0.279 ± 0.013 | 1.36 ± 0.11 | 2.85 ± 0.15 | 0.34 ± 0.015 | 1.61 ± 0.24 | 2.74 ± 0.57 | 0.904 (active)
Cc1c(C(=O)Nc2cccc3ccccc23)cccc1[N+](=O)[O-] | 0.854 ± 0.25 | 1.2 ± 0.12 | 1.04 ± 0.18 | 0.807 ± 0.034 | 1.22 ± 0.22 | 1.41 ± 0.42 | 0.633 (inactive)
COc1ccc(OC)c(Nc2nc(-c3c(C)nc4sccn34)cs2)c1 | 0.853 ± 0.073 | 0.961 ± 0.1 | 1.21 ± 0.13 | 0.925 ± 0.046 | 1.43 ± 0.094 | 1.75 ± 0.15 | 1.01 (active)
CCn1cc(C(=O)O)c(=O)c2cc(F)c(N3CCN(C)CC3)cc21.CS(=O)(=O)O | 1.12 ± 0.15 | 1.3 ± 0.22 | 0.938 ± 0.096 | 0.858 ± 0.037 | 1.45 ± 0.12 | 1.17 ± 0.11 | 0.986 (active)
CN1CCN2c3ncccc3Cc3ccccc3C2C1 (configuration not stated) | 0.912 ± 0.17 | 1.07 ± 0.22 | 1.71 ± 0.85 | 0.861 ± 0.036 | 1.42 ± 0.3 | 1.18 ± 0.21 | 0.998 (active)
COc1ccc(N2CC(NC(=O)Nc3cccc(Cl)c3C)CC2=O)cc1OC (configuration not stated) | 0.89 ± 0.064 | 1 ± 0.085 | 1.01 ± 0.061 | 0.977 ± 0.074 | 1.1 ± 0.21 | 1.15 ± 0.45 | 0.973 (active)
O=C1c2ccccc2C(=O)C1c1ccncc1 | 0.885 ± 0.066 | 1.03 ± 0.059 | 0.944 ± 0.029 | 0.757 ± 0.046 | 0.924 ± 0.1 | 0.799 ± 0.068 | 0.994 (active)
COC12C(COC(N)=O)C3=C(C(=O)C(C)=C(N)C3=O)N1CC1NC12 (configuration not stated) | 1.35 ± 0.12 | 0.967 ± 0.083 | 1.18 ± 0.13 | 1.09 ± 0.075 | 1.32 ± 0.18 | 1.41 ± 0.28 | 0.969 (active)
CCc1ccc(CCOc2ccc(CC3SC(=O)NC3=O)cc2)nc1.Cl (configuration not stated) | 1.34 ± 0.27 | 1.04 ± 0.12 | 0.983 ± 0.062 | 0.736 ± 0.028 | 1.22 ± 0.18 | 1.19 ± 0.097 | 0.997 (active)
